{"source": "ChEMBL document CHEMBL2218924", "about": "“A broad activity screen in support of a chemogenomic map for kinase signalling research and drug discovery” (Biochem J, 2013)"}
{"biological_target": "Rho-associated protein kinase 1 (Homo sapiens) (UniProt Q13464)", "sequence (Q13464 2-1354 limits assumed)": "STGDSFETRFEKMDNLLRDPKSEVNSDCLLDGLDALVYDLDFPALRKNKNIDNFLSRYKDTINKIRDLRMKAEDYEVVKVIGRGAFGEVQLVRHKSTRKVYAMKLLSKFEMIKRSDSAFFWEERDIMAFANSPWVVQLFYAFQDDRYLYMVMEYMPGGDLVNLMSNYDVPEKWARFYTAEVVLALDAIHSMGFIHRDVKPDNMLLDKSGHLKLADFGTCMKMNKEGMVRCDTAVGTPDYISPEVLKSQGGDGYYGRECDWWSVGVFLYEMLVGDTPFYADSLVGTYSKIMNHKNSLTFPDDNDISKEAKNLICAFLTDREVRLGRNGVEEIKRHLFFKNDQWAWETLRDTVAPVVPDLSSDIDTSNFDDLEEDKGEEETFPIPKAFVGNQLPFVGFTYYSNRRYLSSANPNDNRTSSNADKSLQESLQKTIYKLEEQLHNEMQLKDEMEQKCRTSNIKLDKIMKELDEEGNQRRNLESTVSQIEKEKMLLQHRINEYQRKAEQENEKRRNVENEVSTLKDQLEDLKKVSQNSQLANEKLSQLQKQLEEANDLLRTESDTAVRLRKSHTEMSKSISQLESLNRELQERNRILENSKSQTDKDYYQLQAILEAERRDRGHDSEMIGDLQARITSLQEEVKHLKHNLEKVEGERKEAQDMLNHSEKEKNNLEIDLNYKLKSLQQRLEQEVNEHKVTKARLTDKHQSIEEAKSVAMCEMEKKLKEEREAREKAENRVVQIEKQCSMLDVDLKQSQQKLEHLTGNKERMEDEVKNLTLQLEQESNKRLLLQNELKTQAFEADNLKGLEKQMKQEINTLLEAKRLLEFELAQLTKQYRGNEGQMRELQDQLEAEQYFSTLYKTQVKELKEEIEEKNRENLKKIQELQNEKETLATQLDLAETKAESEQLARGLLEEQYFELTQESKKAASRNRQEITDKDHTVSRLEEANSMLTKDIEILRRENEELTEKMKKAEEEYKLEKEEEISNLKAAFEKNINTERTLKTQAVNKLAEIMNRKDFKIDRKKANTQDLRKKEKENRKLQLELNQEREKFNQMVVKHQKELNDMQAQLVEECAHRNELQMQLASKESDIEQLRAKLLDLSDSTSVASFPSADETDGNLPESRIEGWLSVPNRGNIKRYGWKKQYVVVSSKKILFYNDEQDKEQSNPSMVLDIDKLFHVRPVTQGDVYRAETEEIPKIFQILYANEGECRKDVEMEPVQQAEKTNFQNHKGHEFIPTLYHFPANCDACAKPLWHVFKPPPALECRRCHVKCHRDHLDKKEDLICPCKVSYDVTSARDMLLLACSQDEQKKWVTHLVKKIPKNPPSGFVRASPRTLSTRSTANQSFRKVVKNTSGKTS", "details": "at 1 µM", "units": {"residual activity": "%"}}
{"molecule": "Nc1nccc(-c2c(-c3ccc(F)cc3)ncn2C2CCNCC2)n1", "residual activity": 128}
{"molecule": "O=C1Nc2ccccc2/C1=C\\c1c(Cl)[nH]c2ccccc12", "residual activity": 121}
{"molecule": "Oc1cccc(-c2nc(N3CCOCC3)c3oc4ncccc4c3n2)c1", "residual activity": 123}
{"molecule": "COc1ccc(COc2ccc(Cc3cnc(N)nc3N)cc2OC)cc1", "residual activity": 112}
{"molecule": "Nc1nc(Nc2ccc(S(N)(=O)=O)cc2)nn1C(=O)c1c(F)cccc1F", "residual activity": 65}
{"molecule": "NCCNc1ncc(C(N)=O)c(Nc2cccc(C(F)(F)F)c2)n1", "residual activity": 104}
{"molecule": "CCCCc1c(-c2ccc(OC)cc2)[nH]c2nccnc12", "residual activity": 117}
{"molecule": "O=c1c(-c2ccc(F)cc2)c(-c2ccncc2)[nH]n1-c1ccc(Cl)cc1", "residual activity": 122}
{"molecule": "O=C1NC(=O)C(c2cn(CCCn3ccnc3)c3ccccc23)=C1Nc1ccccc1", "residual activity": 120}
{"molecule": "NC(=O)c1ccc(-c2nc(-c3ccc4c(c3)OCCO4)c(-c3ccccn3)[nH]2)cc1", "residual activity": 118}
{"molecule": "CN(C)S(=O)(=O)c1ccc2c(c1)/C(=C/c1cc3c([nH]1)CCCC3)C(=O)N2", "residual activity": 132}
{"molecule": "O=C(Nc1nc2ccccc2n1CCN1CCOCC1)c1cccc([N+](=O)[O-])c1", "residual activity": 109}
{"molecule": "COc1ccc2c(c1)c(C1=C(c3c[nH]c4ccccc34)C(=O)NC1=O)cn2CCCN(C)C", "residual activity": 105}
{"molecule": "Cn1c2ccccc2c2c3c(c4c5ccccc5n(CCC#N)c4c21)CNC3=O", "residual activity": 98}
{"biological_target": "Rho-associated protein kinase 1 (Homo sapiens) (UniProt Q13464)", "details": "at 10 µM", "units": {"residual activity": "%"}}
{"molecule": "O=S(=O)(NCCNC/C=C/c1ccc(Br)cc1)c1cccc2cnccc12", "residual activity": 29}
{"molecule": "Nc1nccc(-c2c(-c3ccc(F)cc3)ncn2C2CCNCC2)n1", "residual activity": 121}
{"molecule": "CC(C)N(CCC(=O)c1ccc2ccccc2c1)Cc1ccccc1", "residual activity": 133}
{"molecule": "Oc1cccc(-c2nc(N3CCOCC3)c3oc4ncccc4c3n2)c1", "residual activity": 125}
{"molecule": "N#C/C(=C\\c1ccc(O)c(O)c1)C(=O)NCc1ccccc1", "residual activity": 123}
{"molecule": "COc1ccc(COc2ccc(Cc3cnc(N)nc3N)cc2OC)cc1", "residual activity": 120}
{"molecule": "Nc1nc(Nc2ccc(S(N)(=O)=O)cc2)nn1C(=O)c1c(F)cccc1F", "residual activity": 16}
{"molecule": "NCCNc1ncc(C(N)=O)c(Nc2cccc(C(F)(F)F)c2)n1", "residual activity": 103}
{"molecule": "O=S(=O)(c1cccc2cnccc12)N1CCCNCC1", "residual activity": 36}
{"molecule": "CCCCc1c(-c2ccc(OC)cc2)[nH]c2nccnc12", "residual activity": 102}
{"molecule": "O=C1NC(=O)C(c2cn(CCCn3ccnc3)c3ccccc23)=C1Nc1ccccc1", "residual activity": 121}
{"molecule": "O=C(c1cc2cc(O)ccc2[nH]1)c1cc2cc(O)ccc2[nH]1", "residual activity": 72}
{"molecule": "c1ccc(-c2cnc(Nc3ccc(OCCN4CCCC4)cc3)s2)cc1", "residual activity": 110}
{"molecule": "NC(=O)c1ccc(-c2nc(-c3ccc4c(c3)OCCO4)c(-c3ccccn3)[nH]2)cc1", "residual activity": 90}
{"molecule": "CN(C)S(=O)(=O)c1ccc2c(c1)/C(=C/c1cc3c([nH]1)CCCC3)C(=O)N2", "residual activity": 100}
{"molecule": "O=C(Nc1nc2ccccc2n1CCN1CCOCC1)c1cccc([N+](=O)[O-])c1", "residual activity": 106}
{"molecule": "COc1ccc2c(c1)c(C1=C(c3c[nH]c4ccccc34)C(=O)NC1=O)cn2CCCN(C)C", "residual activity": 124}
{"molecule": "Cn1c2ccccc2c2c3c(c4c5ccccc5n(CCC#N)c4c21)CNC3=O", "residual activity": 97}
